Compound activity as filed in PubChem BioAssay.
AMA1-RON2 inh – qHTS for Inhibitors of AMA1-RON; Towards Development of Antimalarial Drug Lead: Primary Screen | AlphaScreen AMA1-biotinylated RON2 peptide binding | Potency, µM (doses to about 58.2 µM), most hits filed as inhibitors | 0.2% of 360,000 active; also: nearly all actives have a fitted effect of over 45% in size
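AMA1 (3D7) with his tag at 25 nM final met compounds first, then biotinylated RON2 peptide at 25 nM; detection used donor plus acceptor beads, 10 µg/mL apiece, read by AlphaScreen after 30 min at room temperature.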
NS1 function inh – qHTS Assay for Inhibitors of Influenza NS1 Protein Function | Potency, µM (series often up to 46.1 µM) | AID 2326, 2010 | 0.4% of 270,000 active; calls by dose curve; also: actives are rising curves; nearly all actives have a fitted effect of over 50% in size
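Recovery from NS1-induced slow growth read by OD600 in budding yeast switched to galactose assay medium (pH 6.0, -URA) at 1:100 dilution. Compound 23 nl per well; the matching strain lacking NS1 serves as control.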
Pf growth 96h – Primary qHTS for delayed death inhibitors of the malarial parasite plastid, 96 hour incubation | Potency, µM (doses to about 28.7 µM), actives largely listed as inhibitors | P. falciparum luciferase reporter growth, 96 h | 6.9% of 320,000 active
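Parasite growth measured via integrated firefly luciferase reporter in P. falciparum. Infected erythrocytes at 2% hematocrit, 0.05% parasitemia final were treated 96 hours at 37 C under 5% CO2, and luminescence was read.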
Sm TGR inh – qHTS Assay for the Inhibitors of Schistosoma Mansoni Peroxiredoxins. purified TGR, DTNB reduction, TNB absorbance 405 nm. Schistosoma mansoni thioredoxin glutathione reductase (TGR), Q962Y6. 3% of 360,000 active. Potency, µM (top dose mostly 114 µM), hits mostly inhibitors; also: nearly all actives have a fitted effect of over 60% in size
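Kinetic colorimetric format: TGR-catalysed, NADPH-driven DTNB reduction monitored via TNB absorbance. Enzyme dispensed at 20 nM; compound exposure 15 min at room temperature before reaction start.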
Pf growth 48h – Primary qHTS for delayed death inhibitors of the malarial parasite plastid, 48 hour incubation. P. falciparum luciferase growth in erythrocytes, 48 h. Potency, µM (titrated, usually from 28.7 µM), usual class: inhibitors. 5.9% of 310,000 active. AID 504832, 2011
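Compounds are pin-transferred into medium, infected erythrocytes (2% hematocrit, 0.1% parasitemia final) are added, and plates sit one parasite generation at 37 C in 5% CO2. Detection reagent is then added and luminescence measured.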
Large screens that a line does not name were inactive. An excerpt weighted towards active compounds, which were near 11% of everything screened. Unless noted, calls follow the shape of the dose curve; as a rule, active = well fitted curve in the direction sought with a large enough effect; inconclusive = small, poorly fitted or top-dose-only effect, or another doubt; inactive = no such curve, though single readings can be large; an effect the other way counts as inactive or inconclusive.

Nc1nc2n(n1)C(c1ccccc1Cl)CC(c1ccc(F)cc1)N2 (centres undefined)	Pf growth 96h 1.7µM (no result: Pf growth 48h)
O=C1CC(SC2=NCCS2)C(=O)N1c1ccc(Cl)cc1 (centres undefined)	Sm TGR inh 56µM
COC(=O)C(C)Sc1nnc(Cc2cc(=O)[nH]c(=O)[nH]2)n1-c1cccc(OC)c1 (centres undefined)	none (no result: Pf growth 48h)
O=C1CC(c2ccc(O)c(O)c2)Oc2c1ccc(O)c2O (centres undefined)	AMA1-RON2 inh inconclusive, Pf growth 96h 2.1µM, Sm TGR inh 56µM, Pf growth 48h inconclusive
CCOCCCNC(=O)/C(C#N)=C/c1cc(Br)c(O)c(Br)c1	Pf growth 48h inconclusive
COc1ccccc1NC(=O)C1=C(C)Nc2nc3ccccc3n2C1c1ccccc1Cl (centres undefined)	none (no result: AMA1-RON2 inh, NS1 function inh, Pf growth 96h, Pf growth 48h)
CC1=C(C(=O)OC2CCCC2)C(c2coc3ccc(C)cc3c2=O)C2=C(CCCC2=O)N1 (centres undefined)	Pf growth 48h inconclusive (no result: NS1 function inh)
O=C(NCc1ccccc1Cl)c1cc2c(s1)-c1ccccc1SC2	none (no result: AMA1-RON2 inh, NS1 function inh, Pf growth 96h, Pf growth 48h)
COc1ccc(/C=N/Nc2ccc([N+](=O)[O-])cc2)cc1O	none
CN(Cc1ccco1)S(=O)(=O)c1cc(F)ccc1CN1C(=O)c2cccnc2C1=O	none
Cn1c(=NC(=O)c2ccc(S(=O)(=O)N3CCCc4ccccc43)cc2)sc2cc(S(C)(=O)=O)ccc21	Pf growth 96h inconclusive, Pf growth 48h inconclusive
C/C(=N\NC(=S)NC1CCCCC1)c1ccccc1	Pf growth 96h inconclusive, Pf growth 48h 4.15µM
CCOCCCNc1ncnc2c1[nH]c1ccccc12	Pf growth 96h inconclusive, Pf growth 48h 10µM
O=C(c1n[nH]c(=O)c2ccccc12)N1CCN(c2ccccc2Cl)CC1	Pf growth 96h inconclusive
CCN(C(=O)CCn1cnc2onc(-c3ccc(F)cc3)c2c1=O)c1ccc(OC)cc1	none (no result: AMA1-RON2 inh, NS1 function inh, Pf growth 96h, Pf growth 48h)
COc1cccc(CN2CCN(Cc3cccc(F)c3)CC2)c1	AMA1-RON2 inh 15.8µM, Pf growth 96h inconclusive
CC(=O)OC(C)(C)/C=C/C(=O)C(C)(O)C1[C@H](O)C[C@@]2(C)C3CC=C4C(CC[C@@H](O)C4(C)C)[C@]3(CO)C(=O)C[C@]12C (some centres undefined)	Pf growth 96h 1.65µM, Pf growth 48h 10.4µM
CC1=C(C(=O)Nc2ccccc2C(=O)N2CCC(C)CC2)SCCO1	Pf growth 48h 13µM
CCOC(=O)C1CCN(CC(=O)c2c(C)[nH]c3ccccc23)CC1	Sm TGR inh 35.5µM
CN1CCN(C(=O)Nc2cccc(Cl)c2)c2cccnc21	none (no result: AMA1-RON2 inh, NS1 function inh, Pf growth 96h, Pf growth 48h)
C[C@@H]1NS(=O)(=O)[C@H]2C[C@@H]3C=C[C@]2(O3)[C@H]1OC(=O)c1ccc(C(C)(C)C)cc1	Pf growth 96h inconclusive, Pf growth 48h inconclusive (no result: NS1 function inh)
COc1ccc(S(=O)(=O)Nc2ccccc2C(=O)Nc2nc(-c3ccc(F)cc3)cs2)cc1OC	Pf growth 96h inconclusive, Pf growth 48h 3.3µM
CN(Cc1ccon1)C(=O)CC1C(=O)NCCN1CC1CCCCC1 (centres undefined)	none
Cn1nnnc1SCCCNCc1ccccc1OCc1ccc(Cl)cc1	none (no result: AMA1-RON2 inh, NS1 function inh, Pf growth 96h, Pf growth 48h)
CCOCCCNC(=O)CS(=O)(=O)Cc1nc(-c2cccc(OC)c2)oc1C	Sm TGR inh 45µM (no result: Pf growth 96h)
Cc1ccccc1NC(=O)COC(=O)COc1ccc2ccc(=O)oc2c1	none (no result: NS1 function inh, Pf growth 96h, Sm TGR inh, Pf growth 48h)
COC(=O)c1cc2sccc2n1Cc1nc(-c2ccc(Cl)cc2)oc1C	Pf growth 96h 10.4µM
CCCc1nc2ccc(NC(=O)c3ccco3)cc2c(=O)n1Cc1ccc(Cl)cc1	Pf growth 96h inconclusive, Pf growth 48h 1.3µM
CC(/C=N/NC(=O)c1cc(-c2cccnc2)nc2c1c(C)nn2-c1ccccc1)=C\c1ccccc1	Pf growth 96h 2.9µM, Pf growth 48h inconclusive
CCc1nc2ccc(C(=O)N(CC)CCN(C)C)cn2c1N(C=O)CCC(C)C	none (no result: NS1 function inh, Pf growth 96h, Sm TGR inh, Pf growth 48h)
